Compounds without any hit were thinned out: in the full panel of roughly 83,000, 20% have a hit.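 A percent growth of 40 corresponds to 60% growth inhibition; 0 means no net growth; -100 means all cells died. Active threshold: below 10.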 Values without a mark were called inactive. Active and inactive are the calls of the source.

The record followed here is PubChem BioAssay (NCI).

The subject of this assay is HCT-15 colon. Briefly: NCI-60 one-dose screen, 48 h (100 = growth as untreated, 0 = no growth, -100 = all killed). Conditions: 10 µM unless noted.
With `O=S(=O)(NCCNc1nccc(-n2cnc3ccccc32)n1)c1ccc(Br)cc1`, the growth was 95.7%.

For the molecule `CC1(C)CC[C@]23CC[C@]4(C)[C@H](CC[C@@H]5[C@@]6(C)CCCN(CO)C(C)(C)[C@@H]6CC[C@]54C)[C@H]2[C@H]1OC3`, the growth was 7.34% (active).

As to `O=C1[C@H]2Cc3c([nH]c4ccccc34)[C@@H](c3ccc(Br)cc3)N2C(=O)CN1C1CCN(CC2CCCCC2)CC1`, the growth was -91.2% (active).

For the molecule `COc1ccc([C@H]2c3[nH]c4ccccc4c3C[C@H]3C(=O)N(C4CCN(Cc5c(Cl)cccc5Cl)CC4)CC(=O)N23)c(OC)c1`, the growth is 92.4%.

Consider `NS(=O)(=O)c1ccc(Nc2nc(Nc3ccccc3)nc3nnc(SCC(=O)NC4CCCCC4)n23)cc1`, for which the growth is 104%.

Regarding `O=C(NNc1nc2cc(F)ccc2n2c(CN3CCC(O)C3)ccc12)c1cnccn1` (configuration not stated), the growth was 25.7%.

For `CCN(CC)c1cn(-c2ccc(S(N)(=O)=O)cc2)nn1`, the growth was 105%.

As to `O=[N+]([O-])c1cc(/C=N/Nc2nc(N/N=C/c3ccc(Cl)c([N+](=O)[O-])c3)nc(N3CCCCC3)n2)ccc1Cl`, the growth was 49.7%.

With `CC(=O)Nc1cccc(Nc2nc(N[C@@H](C)c3ccccc3)c3ccccc3n2)c1`, the growth is 10.4%.

For the molecule `COc1ccc(COc2ccc(/C=C3\C(=O)Nc4ccccc43)cc2OC)cc1`, the growth was 105%.

Regarding `CCNC(=O)Oc1ccc(/C(=C(/C)c2ccccc2)c2ccc(OCCN3CCCCCC3)cc2)cc1`, the growth is 3.38% (active).

With `COc1cc(/C=N/NC(=O)c2cn(C3CC3)c3c(OC)c(N4CC5CCCNC5C4)c(F)cc3c2=O)ccc1O` (configuration not stated), the growth was 32%.
